The values that follow come from PubChem BioAssay AID1259415 (National Center for Advancing Translational Sciences (NCATS), 2018).

Where “and” joins values, the source holds several entries; their conditions need not be identical. Identical values can stand only once. Among all 410,000 compounds or so, about 18,000 (4.4%) were called active. Inconclusive results (about 7%) are left out. This is one part of a sample in which actives are shown more often than they occur. A number with no mark means an inactive call. Rule as the data show it: active = activity change below about -60%; inconclusive = no clear call, values can overlap the other calls; inactive = above about -39%.
% is scaled to controls: 0 for no effect and ±100 for the full control effect.

This assay is described as follows: qHTS Assay for inhibitors of the human cytomegalovirus (HCMV). The note with it: HFF cells, HCMV-luciferase reporter, 72 h; at 57.5 µM; active compounds read low. Put shortly:
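After 16 h attachment at 37C, HFF cells received test compound and HCMV-luciferase (1 PFU/cell); reporter luminescence read 72 h later, data normalized against buffer-only and known inhibitor Salinomycin.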
(In general: Quantitative high-throughput screening tests each substance at several concentrations.)
On to `Cc1nc(Nc2ccccc2F)c2nnn(Cc3ccccc3Cl)c2n1`, for which the activity change, negative = inhibition was 33.3%.

`CCOc1cc(N2CCOCC2)c(OCC)cc1NC(=O)C1=NN(c2cccc(C)c2)C(=O)CC1`: the activity change, negative = inhibition was -25.4%.

Turning to `CC(C)(C)OC(=O)N1CCC(c2c(C(=O)NCc3ccccn3)cnn2-c2ccc(F)cc2)CC1`, the activity change, negative = inhibition was 14.7%.

On to `O=C(c1ccco1)N1CCN(C(=O)C2c3ccccc3Oc3ccccc32)CC1`, for which the activity change, negative = inhibition is -21.7%.

For the molecule `COc1ccc(NC(=O)CCNC(=O)Cn2ccc3ccccc3c2=O)c(OC)c1`, the activity change, negative = inhibition is -21.8%.

For `COc1ccc(CCNC(=O)c2cc3cccc4c3n2CC(C)S4)c(OC)c1OC` (stereo unspecified), the activity change, negative = inhibition is 0%.

On to `CCOc1ccc(-c2cc3nc(C4CCN(C(=O)OC(C)(C)C)CC4)c(C(=O)Nc4ccc(C(=O)OC)cc4)cn3n2)cc1`, for which the activity change, negative = inhibition was 24.4%.

As for `O=C(NCc1ccc2c(c1)CCN2C(=O)c1ccccc1)c1ccccc1`, the activity change, negative = inhibition was 13.7%.

Turning to `Cc1nc(CNS(=O)(=O)c2ccc(Oc3ccccc3)cc2)cs1`, the activity change, negative = inhibition is -90.1% (active).

On to `Cn1c(CCC(=O)OCC(=O)NCc2ccccc2Cl)nc(=O)c2ccccc21`, for which the activity change, negative = inhibition is 14.9%.

Take `CN(C)S(=O)(=O)c1cc(C(=O)Nc2ccn(C)n2)c(Cl)cc1Cl`: the activity change, negative = inhibition was 0% (active).

As for `COc1ccc(CCNC(=O)c2ccc3c(c2)nc(C)n3-c2ccc(Br)cc2)cc1OC`, the activity change, negative = inhibition is -16.1%.

For `COc1ccc(C2NC(=O)N(C)C3=C2C(=O)N(c2ccc(C(=O)O)cc2)C3)cc1` (stereo unspecified), the activity change, negative = inhibition was 15.3%.

Turning to `CC(NC(=O)COc1cccnc1[N+](=O)[O-])c1ccc(Cl)cc1Cl` (stereo unspecified), the activity change, negative = inhibition is -23.4%.

In the case of `CC(C)c1ccc(S(=O)(=O)N2CCC3(CC2)OCCO3)cc1`, the activity change, negative = inhibition is -60.4% (active).

With `Cc1ccc(Cc2cnc(NC(=O)/C(C#N)=C/c3ccc(-c4cccc([N+](=O)[O-])c4)o3)s2)cc1`, the activity change, negative = inhibition is -61.6% (active).

Take `CCOc1ccc(CNC(=O)c2cc(=O)[nH]c3ccc(S(=O)(=O)N4CCCCC4)cc23)cc1`: the activity change, negative = inhibition was 66.7%.

On to `c1ccc2c(-c3nn4nnnc4c4ccccc34)cccc2c1`, for which the activity change, negative = inhibition is 49.8%.

On to `Cc1cccc(-n2ccnc2SCC(=O)Nc2cc(C(F)(F)F)ccc2Cl)c1`, for which the activity change, negative = inhibition is -18.2%.

On to `Cc1nn2c(NCCN(C)C)c3c(nc2c1-c1ccccc1)CCC3`, for which the activity change, negative = inhibition was -16.5%.

In the case of `COc1cccc(-c2cc(C(=O)Nc3ccc(C)cc3)[nH]n2)c1`, the activity change, negative = inhibition is 11.2%.

For the molecule `Cc1ccc(C)c(-n2c(SCC(=O)O)nc3sc4c(c3c2=O)CCCC4)c1`, the activity change, negative = inhibition was -26%.

`CCCN(CCC)S(=O)(=O)c1ccc(C(=O)Nc2sc3c(c2C(=O)OC)CCN(CC)C3)cc1`: the activity change, negative = inhibition is -35.8%.

Consider `CC(=O)c1ccc(NC(=O)CSc2nnc(NC(=O)Nc3ccccc3)s2)cc1`, for which the activity change, negative = inhibition is 103%.

With `C=CCNc1nc(N)c([N+](=O)[O-])c(NC2CCCCC2)n1`, the activity change, negative = inhibition was -9.3%.

With `O=C(O)c1cc(S(=O)(=O)N(Cc2ccccc2)c2ccccc2)ccc1Cl`, the activity change, negative = inhibition was -27.4%.

In the case of `CN(Cc1ccccc1)c1ccc(-c2nc(-c3ccccc3)no2)cc1[N+](=O)[O-]`, the activity change, negative = inhibition was 22.8%.

Regarding `CCc1ccc(NC(=O)CCS(=O)(=O)c2cc3c(cc2Cl)NC(=O)CO3)cc1`, the activity change, negative = inhibition is 4.24%.

In the case of `COc1cc(OC)c(NC(=O)c2nc(-c3ccncc3)no2)cc1Cl`, the activity change, negative = inhibition was -9.36%.

`COc1ccc(OC)c(CCNc2nc3cnc(-c4cccc(Oc5ccccc5)c4)cc3n2C)c1`: the activity change, negative = inhibition is -30.5%.

For the molecule `O=C(NC(Nc1nc2ccc([N+](=O)[O-])cc2s1)(C(F)(F)F)C(F)(F)F)c1ccccc1`, the activity change, negative = inhibition was -103% (active).

Turning to `CCc1ccccc1NC(=O)N1CCN(C(=O)c2nsc3ccccc23)CC1`, the activity change, negative = inhibition is 0% (active).

Consider `CC(NC(=O)c1ccccc1F)c1cccc2ccccc12` (stereo unspecified), for which the activity change, negative = inhibition was -5.98%.

With `Cc1cc(C)c(NC(=O)Cn2c(SCC(=O)NCc3ccccc3)nc3ccccc32)c(C)c1`, the activity change, negative = inhibition was -0.705%.

For `Cc1ccc(CNS(=O)(=O)c2ccc(-c3cc(C(F)(F)F)on3)s2)cc1`, the activity change, negative = inhibition is 87.2%.

Turning to `Cc1ccc2oc3c(c(=O)c2c1)C(c1ccc([N+](=O)[O-])cc1)N(CCCN1CCOCC1)C3=O` (stereo unspecified), the activity change, negative = inhibition is 40.9%.

Turning to `Cc1ccc(-c2noc(CCC(=O)Nc3ccccc3N3CCN(C)CC3)n2)cc1`, the activity change, negative = inhibition was -68.8% (active).

Take `CC[C@]1(O)CC2CN(CCc3c([nH]c4ccccc34)[C@@](C(=O)OC)(c3cc4c(cc3OC)N(C=O)[C@H]3[C@@](O)(C(=O)OC)[C@H](OC(C)=O)[C@]5(CC)C=CCN6CC[C@]43[C@@H]65)C2)C1` (stereo partly specified): the activity change, negative = inhibition is -100% (active).

As to `CC(=O)c1ccc(NC(=O)CCc2nc(-c3ccc(C)cc3)no2)cc1`, the activity change, negative = inhibition was 2.06%.

Regarding `CC(C)C(C(=O)NC(C)(C)CC(C)(C)C)N1C(=O)C(=O)c2ccccc21` (stereo unspecified), the activity change, negative = inhibition is 229%.

In the case of `CC(C)c1ccc(NC(=O)C2CCN(c3nc(-c4ccc(C(C)C)cc4)no3)CC2)cc1`, the activity change, negative = inhibition is -71.9% (active).

As to `CC(=O)Nc1cc(C(=O)NCc2ccc(F)cc2)ccc1Sc1ccc(F)cc1`, the activity change, negative = inhibition is -2.97%.

For `CC1CCN(CCCNC(=O)CN2C(=O)CSc3ccc(S(=O)(=O)N4CCCCC4)cc32)CC1`, the activity change, negative = inhibition was 16.9% and -5.47%.

`CCOc1ccc(CCNC(=O)c2csc3c2CCCCC3)cc1`: the activity change, negative = inhibition was -5.3%.

As for `CCOc1cccc(CC(=O)N2CCc3c([nH]c4ccccc34)C2c2ccc(OC)cc2)c1OCC` (stereo unspecified), the activity change, negative = inhibition is 31.4%.

Consider `N#C/C(=C(\O)C(F)(F)F)c1nnc2n1CCCCC2`, for which the activity change, negative = inhibition was -0.374%.

Take `COCCCNC(=O)c1c(NC(=O)c2cc(=O)c3cc(C)c(C)cc3o2)sc2c1CCCC2`: the activity change, negative = inhibition was 11.5%.

As to `CC1=C(C(=O)N(C(C)C)C(C)C)CC(CC(=O)NCCCCc2ccccc2)C(=O)N1CCC1=CCCCC1` (stereo unspecified), the activity change, negative = inhibition is -112% (active).

Take `CCCCN(CC)C(=O)c1c[nH]c2ccc(S(=O)(=O)Nc3cccc(OC)c3)cc2c1=O`: the activity change, negative = inhibition is 7.97%.

Turning to `COC(=O)c1ccc(COC(=O)CNC(=O)c2cccc(OC)c2)o1`, the activity change, negative = inhibition is -25.9%.

With `COc1cc2[nH]c(=S)n(Cc3ccc(F)cc3)c(=O)c2cc1OC`, the activity change, negative = inhibition is -63.8% (active).

Regarding `CCOc1ccc(C(CC(=O)O)NC(=O)COc2ccccc2)cc1` (stereo unspecified), the activity change, negative = inhibition is 36.3%.

For the molecule `Cc1cccc(N2CCN(C3=C(c4ccccc4)C(=O)c4ccccc43)CC2)c1C`, the activity change, negative = inhibition is -15.5%.

For `O=C(NCC(c1cccs1)N1CCOCC1)c1cc(Cl)ccc1[N+](=O)[O-]` (stereo unspecified), the activity change, negative = inhibition was -16.2%.

As to `Cn1c(Cc2cccc3ccccc23)nnc1SCC(=O)N1CCN(c2cccc(Cl)c2)CC1`, the activity change, negative = inhibition is -71.4% (active).

With `COc1ccc(/C(N)=N/OC(=O)Oc2ccccc2)cc1`, the activity change, negative = inhibition is 9.17%.
